Most compounds without a hit are left out; they make up all but 4% or so of the library.
NALP1 inh = inhibitors of NALP1 inflammasome in yeast. S. cerevisiae NALP1/ASC/caspase-1 growth, X-gal OD620, 72 h. inhibition, % at 10 µM. actives 0.61% (n = 280,000); in the data active = inhibition mostly above about 24%, no sharp cut-off; inactive = mostly below about 32%
NALP3 yeast inh = inhibitors of NALP3 inflammasome in yeast. Yeast reconstituted NLRP3/ASC/caspase-1, beta-gal luminescence, 24 h. actives 0.39% (n = 330,000). inhibition, % at 10 µM;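 active = inhibition of 50% or more; inactive = inhibition below 50%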
tim23-1 inh = tim23-1 yeast growth inhibition; S. cerevisiae tim23-1 growth, BacTiter-Glo luminescence, 24 h; inhibition, % at 20 µM; actives 1.3% (n = 330,000); AID 463212;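 active = growth inhibition of the mutant yeast at or above 50%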;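 also: temperature-sensitive mutant grown at 25 °C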
tim10-1 inh = growth inhibitors of tim10-1 mutant yeast; S. cerevisiae tim10-1 ts strain growth, BacTiter-Glo, 24 h; inhibition, % at 20 µM; actives 2.2% (n = 330,000); AID 463190;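 active = inhibition of at least 40%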;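 also: mutant grown at 25 °C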
TIM10 inh = inhibits growth of TIM10 yeast strain. actives 1.4% (n = 330,000). inhibition, % at 10 µM. AID 463195. S. cerevisiae TIM10 strain growth, BacTiter-Glo luminescence, 24 h;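 active = inhibition of 40% or more at the single tested concentration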;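 also: wild-type TIM10 isogenic control strain grown at permissive 25 °C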
TIM10 conf = confirmation of TIM10 yeast growth inhibitors; shares compounds with TIM10 inh; S. cerevisiae tim10 strain growth, BacTiter-Glo luminescence, 24 h; inhibition, % at 10 µM; actives 63% (n = 4,600);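 active = inhibition of yeast growth at or above a set limit in either of two replicates at 10 µM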; also: this counterscreen used the strain with wild-type TIM10
tim23-1 confirm = confirmation of tim23-1 mutant yeast growth inhibitors. AID 463218. actives 83% (n = 4,400). shares compounds with tim23-1 inh. S. cerevisiae tim23-1 growth, BacTiter-Glo luminescence, 24 h. inhibition, % at 20 µM;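 active = inhibition above about 39% in either of two replicate wells at 20 µM, limit read from the data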;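 also: temperature-sensitive tim23-1 mutant grown at 25 °C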
Of the large screens only hits and unclear results are named; the others gave an inactive call (follow-up assays come after a bar, where shown).

O=c1[nH]c2c(s1)C(c1ccccc1)C1C3CCC(C3)C1S2 (stereo not drawn)	none
COc1ccccc1NC(=O)Nc1nnc(-c2ccco2)s1	none
Cc1ccc(NC(=O)c2cccc(S(=O)(=O)N3CCN(c4ccccc4)CC3)c2)nc1	none (no result: NALP1 inh)
CCCCC(CC)CO (stereo not drawn)	none (no result: NALP1 inh)
CC(OC(=O)c1ccc(Cl)c(S(N)(=O)=O)c1)C(=O)NCc1ccc2c(c1)OCO2 (stereo not drawn)	none (no result: NALP1 inh)
Cc1ccn2cc(-c3ccc(NC(=O)c4ccco4)cc3)nc2c1	NALP1 inh 46, tim23-1 inh 56 | tim23-1 confirm 48
Cc1csc(=O)n1CC(=O)Nc1ccc(Cl)cc1F	none (no result: NALP1 inh)
O=C(c1ccco1)N1CCN(c2nc(-c3ccc(F)cc3)cs2)CC1	tim23-1 inh 82, TIM10 inh 44 | TIM10 conf inactive | tim23-1 confirm inactive
Oc1ccc(Nc2nc(-c3ccccc3O)nc3ccccc23)cc1	tim23-1 inh 75, TIM10 inh 47 | TIM10 conf 62 | tim23-1 confirm inactive
COC(=O)c1cccc(NC(=S)Nc2ccccc2Cl)c1	none (no result: NALP1 inh)
Cc1ccc2nc(-c3ccc4c(c3)OCCO4)cn2c1	tim23-1 inh 51.2, TIM10 inh 74.3 | TIM10 conf 75.6 | tim23-1 confirm 52.1
CC(=O)Nc1ccc(SCC(=O)c2cc(C)n(-c3ccccc3)c2C)cc1	tim23-1 inh 53.9, TIM10 inh 47.9 | TIM10 conf 43.9 | tim23-1 confirm 53.3
COC(=O)Cc1ccc(NC(=S)NCCSc2ccc(Cl)cc2)cc1	tim23-1 inh 50.1, TIM10 inh 44.1 | TIM10 conf 42.4 | tim23-1 confirm 42.8
COc1ccc(OC)c(N/C=C/C(=O)c2ccccc2)c1	tim23-1 inh 62.0, TIM10 inh 44.3 | TIM10 conf inactive | tim23-1 confirm 82.8
Cc1ccc(-c2cn(-c3ccccc3F)c(=S)[nH]2)cc1	tim23-1 inh 61.2, TIM10 inh 44.6 | TIM10 conf 46.8 | tim23-1 confirm 47.6
CCSc1ccc(/C(N)=N/OC(=O)c2cccs2)cn1	tim23-1 inh 61.3, TIM10 inh 63.0 | TIM10 conf 63.2 | tim23-1 confirm 73.7
N#C/C(=C\c1ccc(N2CCOCC2)o1)c1nc2ccccc2[nH]1	tim23-1 inh 53.9, TIM10 inh 41.6 | TIM10 conf 31.2 | tim23-1 confirm 73.8
Cc1ccc(C(=O)/C=C/c2ccccc2[N+](=O)[O-])cc1	tim23-1 inh 59, TIM10 inh 50 | TIM10 conf 38 | tim23-1 confirm 62
Cc1cccc(C)c1N=Nc1c(C)cc(O)cc1C	tim23-1 inh 63.5, TIM10 inh 46.8 | TIM10 conf 64.8 | tim23-1 confirm inactive
O=C(NCCc1ccc(Cl)cc1)C1CCN(S(=O)(=O)c2ccc(-n3cnnn3)cc2)CC1	none
N#CC1=C(c2ccccc2)/C(=C/c2ccccc2)OC1=O	tim23-1 inh 61, TIM10 inh 44 | TIM10 conf 52 | tim23-1 confirm 59
c1ccc(-n2cnc3cc(NCc4ccco4)ccc32)cc1	tim23-1 inh 54, TIM10 inh 53 | TIM10 conf 39 | tim23-1 confirm 68
N/C(=N\OC(=O)COc1ccc2ccccc2c1Br)c1cccnc1	none
CCCCCc1ccc(OCCCC[n+]2cccc(C)c2)c(CCCCC)c1	none
O=C(Nc1cc(Cl)cc(Cl)c1)N1CCCC1	tim23-1 inh 54, TIM10 inh 48 | TIM10 conf inactive | tim23-1 confirm 46
O=C(C(Cl)c1ccccc1)N1CCOCC1 (stereo not drawn)	none
Oc1c(Br)cc(Br)cc1C=Nc1ccc2c(c1)OCCO2	tim23-1 inh 83.7, TIM10 inh 55.7 | TIM10 conf 34.2 | tim23-1 confirm 91.6
C[C@]12CCC(=O)C=C1C=C[C@@H]1[C@@H]2CC[C@@]2(C)[C@H]1CC[C@@]21CCC(=O)O1	none
C#CCOCCOCCOCCNc1nc(N2CCN(C(=O)CCCCCCCCCCNC(=O)[C@H](CCCCN)n3cc(CCO)nn3)CC2)nc(N2CCN(C(=O)CCCCCCCCCCNC(=O)[C@H](CCCCN)n3cc(CCO)nn3)CC2)n1	none (no result: NALP1 inh)
Cc1nc2ccc(Cl)cc2c(-c2ccccc2Cl)c1CC(=O)O	none
CCOC(=O)Nc1ccc(C(=O)Oc2ccccc2)c(O)c1	tim23-1 inh 57 | tim23-1 confirm 54
Cc1ccc(NS(=O)(=O)c2cccc3nsnc23)cc1	none

Compound activity (PubChem BioAssay)
